NS3h inh CB: hepatitis C NS3 helicase inhibition, primary screen | 16,000 tested, 1.6% active | NS3h Cy5-dT15 DNA binding, fluorescence polarization | inhibition, % at 100 µM;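 active means inhibition above the average over every tested compound plus 3 SD, cut at about 40% in these data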
Cy5 interf NS3h: Cy5 fluorescence interference, HCV helicase counter-screen. fluorescence interference ratio at 100 µM. AID 720488. 16,000 tested, 6% active. Cy5-dT15 DNA with NS3h; actives lie on both sides; signal over control mean, under 1 quenches;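 active means compound fluorescence over control fluorescence at most 0.8, a quencher, or at least a set upper limit, an enhancer; inactive means ratio between 0.8 and the set upper limit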
NS3h confirm: confirmation of hepatitis C virus NS3 helicase inhibitors | NS3h binding to Cy5-dT15 DNA, fluorescence polarization | inhibition, % at 100 µM | shares compounds with NS3h inh CB | 240 tested, 20% active;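 active means percent inhibition of 50% or more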
SSB FP counter: disrupts E. coli SSB binding to DNA in counter-screen | shares compounds with NS3h inh CB | E. coli SSB binding Cy5-dT15, fluorescence polarization | inhibition, % at 100 µM | 240 tested, 40% active;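 active means inhibition of at least 50%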;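 further: displacers lower Cy5 polarization so higher inhibition means more SSB displaced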
Target sequence (P0AGE0 whole entry, looked up): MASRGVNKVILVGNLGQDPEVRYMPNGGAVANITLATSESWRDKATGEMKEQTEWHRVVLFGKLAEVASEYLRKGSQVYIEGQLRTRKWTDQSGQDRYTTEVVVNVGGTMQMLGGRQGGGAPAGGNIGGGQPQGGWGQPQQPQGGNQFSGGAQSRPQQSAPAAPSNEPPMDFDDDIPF
Cy5 SSB fluor CB: Cy5 fluorescence interference in NS3h counter-screen; shares compounds with NS3h inh CB; Cy5-dT15/E. coli SSB fluorescence interference; actives lie on both sides; fluorescence interference ratio at 100 µM; 240 tested, 8% active; AID 720487;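 active means fluorescence interference ratio at or above 1.2, signal boosting, or at or below 0.8, signal quenching; inactive means ratio between 0.8 and 1.2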;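 further: ratio of compound well signal to mean negative control signal so 1 means no effect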
Cy5 interf conf: confirmation counter-screen for HCV NS3 helicase inhibitors: fluorescence interference | shares compounds with NS3h inh CB | Cy5-dT15 DNA/NS3h fluorescence interference counterscreen | fluorescence interference ratio at 100 µM, hits read low | 240 tested, 44% active | AID 720489;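 active means fluorescence interference ratio at or below 0.8 quencher or at or above a set limitenhancer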;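 further: ratio of compound fluorescence to mean of negative controls so 1 means no interference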
Numbers without * were called inactive; · = no result shown. Sampled rows, rich in hits. Any-hit rate of the full collection: about 6.8%.

SMILES	NS3h inh CB	Cy5 interf NS3h	NS3h confirm	SSB FP counter	Cy5 SSB fluor CB	Cy5 interf conf
COc1ccccc1N(CC(=O)NCc1ccncc1)S(=O)(=O)c1ccccc1	-8	0.96	·	·	·	·
COCCN1C(=O)c2cccc3cccc(c23)C1=O	8	0.98	·	·	·	·
CCOc1ccc(NC(=O)c2c(Cl)cccc2Cl)cc1	1	1	·	·	·	·
CCN(CC)c1ccc(NC(=O)c2ccc(-c3ccc([N+](=O)[O-])cc3)o2)cc1	10	1.2	·	·	·	·
Cc1c(Cl)cccc1NC1CS(=O)(=O)CC1O (stereo unspecified)	3	1.1	·	·	·	·
O=C1NC(=O)N(c2ccc(Cl)cc2)C(=O)/C1=C/c1ccc(-c2ccccc2C(=O)O)o1	44*	1.2	56*	30	0.95	0.91
Cn1c2ccc(CC(N)=O)cc2c2cc(CC(N)=O)ccc21	44*	1.2	2	8	1.1	0.84
CC(=O)N(/C=C1\Sc2ccccc2C1=O)c1ccc(C)cc1	8	1.1	·	·	·	·
O=C(COc1ccc([N+](=O)[O-])cc1)Nc1ccc2oc(-c3ccccc3F)nc2c1	2	1	·	·	·	·
O=C1c2cccc3cccc(c23)C(=O)N1/N=C\c1ccc(O)cc1	7	1	·	·	·	·
Cc1ccccc1/C=C1/SC(=Nc2ccc(F)cc2)NC1=O	3	1	·	·	·	·
CCOC(=O)c1ccc(N2NC(=O)/C(=C/c3cc(OC)c(O)c(OC)c3)C2=O)cc1	14	0.96	·	·	·	·
COc1cc(OC)c(C=C2C(=O)NC(=S)NC2=O)cc1Br	59*	1	15	38	0.98	0.97
O=C(O)CCC(=O)Nc1ccc(S(=O)(=O)N2CCCCCC2)cc1	-6	0.95	·	·	·	·
COc1ccc(OC)c(N(CC(=O)NCC(C)C)S(C)(=O)=O)c1	2	1.2	·	·	·	·
O=C1C(=Cc2ccccc2Br)C(=O)c2ccccc21	74*	0.91	51*	11	0.98	0.97
CCOC(=O)c1c(NC(=O)COc2c(C)cc(C)cc2C)sc(C(=O)Nc2ccccc2)c1C	3	0.96	·	·	·	·
COC(=O)c1ccccc1NC(=O)c1cnn2c(C(F)(F)F)cc(-c3ccc(OC)c(OC)c3)nc12	12	0.68*	·	·	·	·
O=C(NCCCO)C(=O)NCc1ccc(Cl)cc1	1	1.1	·	·	·	·
Cc1cc(C)c([N+](=O)[O-])cc1-c1ccc(/C=c2\sc3nc4ccccc4n3c2=O)o1	121*	1.6*	14	32	0.93	0.83
CCOC(=O)c1sc(NC(=O)c2cncc(Br)c2)c(C(=O)OCC)c1C	0	1.1	·	·	·	·
Cc1cc(C)c(N2C(=O)NC(=O)/C(=C/c3ccc([N+](=O)[O-])o3)C2=O)c(C)c1	52*	0.92	20	94*	0.94	0.75*
CCc1c(O)nc2n(c1=O)CCCS2	-5	1	·	·	·	·
COc1cc(C=Nc2ccc(S(N)(=O)=O)cc2)ccc1O	5	1.1	·	·	·	·
O=C1NC(=O)N(c2ccccc2Cl)C(=O)/C1=C\C=C\c1ccco1	62*	1.2*	51*	96*	1.2*	0.93
SMILES	NS3h inh CB	Cy5 interf NS3h	NS3h confirm	SSB FP counter	Cy5 SSB fluor CB	Cy5 interf conf
CCN(CC)c1ccc(/C=C2\C(=O)NC(=O)N(Cc3ccccc3)C2=O)c(OC)c1	79*	3*	36	48	2.2*	1.7*
CCOc1ccccc1/C=C1/C(=O)NN(c2ccc(C)c(C)c2)C1=O	16	0.91	·	·	·	·
O=C1NN(c2ccccc2)C(=O)/C1=C/c1ccc(Br)o1	94*	1	52*	107*	0.88	0.79*
N/C(=N/OC(=O)c1ccc(Br)cc1)c1ccc([N+](=O)[O-])cc1	2	0.96	·	·	·	·
Cc1ccc(N2C(=O)/C(=C\c3ccc(-c4ccc(Cl)c(C(=O)O)c4)o3)C(=O)NC2=S)cc1	83*	0.86	48	94*	0.88	0.73*
COc1cc(/C=C/C(=O)c2c(-c3ccccc3)c3cc(Cl)ccc3[nH]c2=O)cc(OC)c1OC	7	0.92	·	·	·	·
Brc1ccc(-c2nc(NCCCN3CCOCC3)c3ccccc3n2)cc1	-9	1	·	·	·	·
COc1ccccc1CNC(=O)c1ccc(CN(c2ccccc2)S(C)(=O)=O)cc1	7	0.97	·	·	·	·
CCc1cccc(NC2(c3ccccc3)C(=O)c3ccccc3C2=O)c1	69*	0.76*	11	17	0.93	0.94
CC(=O)c1cccc(Nc2nc(-c3ccc(Br)cc3)cs2)c1	13	1	·	·	·	·
COc1ccc2c(C)c(C(=O)O)oc2c1OC	0	0.96	·	·	·	·
Nc1c(Cl)cc(N2C(=O)C=CC2=O)cc1Cl	54*	0.96	62*	15	0.9	0.88
COc1ccc(NC(=O)CN(c2ccc(Cl)cc2)S(=O)(=O)c2ccccc2)cc1	11	1	·	·	·	·
Cc1cc(C)cc(NC(=O)c2ccc(F)cc2)c1	12	1	·	·	·	·
Cc1ccc(NC(=O)C2C3CC/C=C\CCC32)cc1 (stereo unspecified)	2	1	·	·	·	·
CC12c3ccccc3C(c3ccccc31)C1C(=O)N(c3cccc([N+](=O)[O-])c3)C(=O)C12 (stereo unspecified)	18	1	·	·	·	·
COc1ccc(OC)c(C2C3=C(CC(C)(C)CC3=O)OC3=C2C(=O)CC(C)(C)C3)c1	3	1.1	·	·	·	·
O=C(Nc1cccc2nsnc12)c1ccc([N+](=O)[O-])cc1	25	1	·	·	·	·
O=C1C2C3C=CC(C3)C2C(=O)N1c1cccc(Oc2cccc(Oc3cccc(N4C(=O)C5C6C=CC(C6)C5C4=O)c3)c2)c1 (stereo unspecified)	-1	0.87	·	·	·	·
CC(=O)NC1=C(N(C)C)C(=O)c2ccccc2C1=O	-21	0.91	·	·	·	·
Nc1ccc(C(=O)c2ccc(N)c(N)c2)cc1N	5	1.1	·	·	·	·
O=C1NC(=S)NC(=O)C1=Cc1ccc(OCc2ccccc2Cl)cc1	48*	0.89	1	61*	0.92	0.75*
O=C(NC(O)C(Cl)(Cl)Cl)c1ccc([N+](=O)[O-])cc1 (stereo unspecified)	39	1	-2	5	1	0.78*
CCOC(=O)c1cccc(N2C(=O)C=CC2=O)c1	55*	0.94	34	10	0.96	0.86
COc1ccc(NC(=O)C(=O)NCc2ccco2)cc1Cl	-7	1	·	·	·	·
Cc1cc(C)cc(N2C(=O)NC(=O)/C(=C\c3ccc(O)c(Br)c3)C2=O)c1	38	0.99	9	24	0.96	0.75*
Cn1c(-c2ccco2)nc2c3ccccc3ccc21	3	0.96	·	·	·	·
Cc1ccc(N2C(=O)C(Cl)=C(N3CCOCC3)C2=O)c(C)c1	37	1.2	-4	-3	0.99	0.76*
NC(=O)C1CCN(S(=O)(=O)c2ccc(Cl)cc2)CC1	4	1	·	·	·	·
O=C(c1cc([N+](=O)[O-])ccc1F)n1nnc2ccccc21	-26	1	·	·	·	·
